Measured values from PubChem BioAssay AID504332 (National Center for Advancing Translational Sciences (NCATS), 2011).
Out of some 350,000 compounds screened, about 31,000 (8.9%) were called active. Not shown: some 15% with an inconclusive outcome. The call rests on the fitted dose curve; in most records, active means well fitted inhibition curve with a large enough effect; inconclusive means small, poorly fitted or top-dose-only effect; inactive means no such curve, though single readings can be large or run the other way. Shown is part of a subset that was picked to be rich in actives.

target: Histone-lysine N-methyltransferase EHMT2 (Homo sapiens) (UniProt Q96KQ7); test: qHTS Assay for Inhibitors of Histone Lysine Methyltransferase G9a; settings: G9a H3K9 monomethylation, AlphaScreen, 2 h; series mostly up to 59 µM; activity, negative = inhibition: at the top concentration; further: nearly all actives have a fitted effect of over 75% in size
Procedure, shortened: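 AlphaScreen detection with an anti-monomethyl H3K9 antibody quantified product after a 2 h room-temperature reaction containing 500 nM biotinylated H3K9 peptide, 20 µM SAM and 20 nM enzyme, which had been preincubated 15 min with compound.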
On the % scale 0 is the no-effect control and ±100 the full control effect; potency means the concentration at half of the fitted maximal effect.

Sequence of Histone-lysine N-methyltransferase EHMT2 (Homo sapiens) (Q96KQ7 913-1193 limits assumed): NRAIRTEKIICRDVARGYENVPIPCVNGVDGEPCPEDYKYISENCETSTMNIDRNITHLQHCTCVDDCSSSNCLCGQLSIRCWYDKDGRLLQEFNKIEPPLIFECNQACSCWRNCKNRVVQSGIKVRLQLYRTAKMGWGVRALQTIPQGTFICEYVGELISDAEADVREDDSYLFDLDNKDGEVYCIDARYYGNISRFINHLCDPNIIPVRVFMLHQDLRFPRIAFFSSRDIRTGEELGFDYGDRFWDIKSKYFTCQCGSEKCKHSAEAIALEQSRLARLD

| SMILES | activity, negative = inhibition | Potency |
| --- | --- | --- |
| Cc1cccc(C)c1NC(=O)CN(C)C(=O)CCC(=O)c1ccccc1 | 11.7% [at 2.33 µM] (inactive) | – |
| C=CCOc1ccc(/C=C2\SC(=S)N(CCC(=O)O)C2=O)cc1 | -6.64% (inactive) | – |
| CCOCCn1[nH]c2ccccc2c1=O | -9.31% [at 2.33 µM] (inactive) | – |
| CC(=O)c1ccc2c(c1)c1ccccc1n2CC(C)C | 85.8% [at 102 µM] (inactive) | – |
| CC(=O)Nc1cc(C(=O)NCc2ccc(F)cc2)ccc1Sc1ccc(F)cc1 | -1.44% (inactive) | – |
| Cc1cc(OC(C)C(=O)Nc2sc3c(c2C(N)=O)CCCC3)ccc1Cl (stereo unspecified) | 4.83% (inactive) | – |
| Cn1c(=O)c(=O)n(C)c2cc(NC(=O)c3ccccc3Br)ccc21 | 6.51% (inactive) | – |
| O=C(CN1CCSc2ccccc21)N1CCN(c2ccccc2)CC1 | -30.2% (inactive) | – |
| Cc1ccc(S(=O)(=O)N(Cc2cccc([N+](=O)[O-])c2)C(=O)N2CCN(C)CC2)cc1 | 6.51% [at 2.33 µM] (inactive) | – |
| CN(C)CCn1c(=S)[nH]c2ccc(Cl)cc2c1=O | – | 50.1 µM (active) |
| COc1ccc(Cn2c(=O)n(-c3ccccc3C)c(=O)c3c4c(sc32)CN(C(C)=O)CC4)cc1 | 9.02% (inactive) | – |
| Cc1ccc(S(=O)(=O)N2CCC(C(=O)OCC(=O)N(C)c3ccccc3)CC2)cc1C | -20.5% [at 102 µM] (inactive) | – |
| COc1ccc(N(C(=O)c2cccnc2)S(=O)(=O)c2ccc3c(c2)n(C)c(=O)n3C)cc1 | -0.924% [at 12.7 µM] (inactive) | – |
| O=C(N[C@@H](Cc1c[nH]c2ccccc12)C(=O)O)OCC1c2ccccc2-c2ccccc21 | -0.61% [at 0.501 µM] (inactive) | – |
| Cc1ccc(NC(=O)Nc2cc(-c3ccccc3)nn2C)cc1Cl | 4.64% [at 102 µM] (inactive) | – |
| CC(CN1CCOCC1)OC(=O)c1ccc(C(C)(C)C)cc1 (stereo unspecified) | 6.26% [at 0.501 µM] (inactive) | – |
| CCOC(=O)N1CCN(S(=O)(=O)c2ccc3c(c2)C(C)C(=O)N3)CC1 (stereo unspecified) | 14.1% [at 12.7 µM] (inactive) | – |
| CCn1cc(CCC(=O)NCc2ccc(F)cc2)c2ccccc21 | -11% [at 102 µM] (inactive) | – |
| Cc1nc2ccc(S(=O)(=O)NC(C(=O)NCc3ccccc3Cl)C(C)C)cc2s1 (stereo unspecified) | 7.62% (inactive) | – |
| COc1ccccc1N1CCN(c2ncnc3onc(-c4cccc(Cl)c4)c23)CC1 | 5.72% (inactive) | – |
| Cc1cc(=O)n2nc(N3CCCC(C(=O)NCCC4=CCCCC4)C3)sc2n1 (stereo unspecified) | 4.22% [at 12.7 µM] (inactive) | – |
| O=C(NCCC1CCCCN1S(=O)(=O)c1ccccc1)C(=O)NCC1CCCO1 (stereo unspecified) | 10.2% [at 0.501 µM] (inactive) | – |
| Cc1ccc2nc(CNC(=O)c3ccccc3)[nH]c2c1 | -1.03% (inactive) | – |
| Cc1ccc(S(=O)(=O)N2CCN(Cc3cccc(C)c3O)CC2)cc1 | 12.4% (inactive) | – |

| SMILES | activity, negative = inhibition | Potency |
| --- | --- | --- |
| CCN(CC(=O)NCc1ccc(Cl)cc1)C(=O)CSc1ccccc1 | -1.68% [at 12.7 µM] (inactive) | – |
| COc1ccc(CNC(=O)CSc2n[nH]c(-c3ccc(F)cc3)n2)cc1 | 0.544% (inactive) | – |
| CCN1CCN(CCCCOc2ccccc2F)CC1 | – | 10 µM (active) |
| O=C(CN1CCN(Cc2ccc(Cl)cc2)C1=O)NCc1ccc(F)cc1 | -4.97% (inactive) | – |
| COc1cccc(CNC(=O)Cn2c(=O)c3cccn3c3ccc(F)cc32)c1OC | 10.8% (inactive) | – |
| O=c1o[nH]c(-c2ccccc2)c1N=Nc1c(F)cccc1Cl | – | 28.2 µM (active) |
| CN(C(=O)CSc1nnc(-c2ccc3c(c2)OCO3)o1)C1CCS(=O)(=O)C1 (stereo unspecified) | 23.8% [at 12.7 µM] (inactive) | – |
| Cc1ccccc1S(=O)(=O)N1[C@@H](c2cccc(Cl)c2)C(C(=O)O)=CC[C@H]1c1ccc(Cl)cc1 | -5.32% [at 2.33 µM] (inactive) | – |
| O=C(CCCN1C(=O)/C(=C/c2ccco2)SC1=S)Nc1ccccc1 | -21.4% (inactive) | – |
| C/C(=N\N)c1c(-c2ccccc2)c2cc(Br)ccc2[nH]c1=O | 0.552% [at 102 µM] (inactive) | – |
| COc1cc(OC)c(C(=O)Nc2ccc(N(C)C)cc2)cc1OC | – | 4.47 µM (active) |
| Cc1cc(C)cc(-n2c(SCC(=O)NCC3CCCO3)nc3c([nH]c4ccccc43)c2=O)c1 (stereo unspecified) | 12% (inactive) | – |
| Clc1ccc(C2=CSC3=Nc4cccc5cccc(c45)N23)cc1 | – | 3.55 µM (active) |
| Cc1ccccc1CSc1nc2c([nH]c3ccccc32)c(=O)n1C | 9.49% (inactive) | – |
| Cc1cc(=O)[nH]c(SCC(=O)Nc2ccc(Br)cc2)n1 | 10.1% [at 12.7 µM] (inactive) | – |
| COc1ccc(C(=O)NCC2CCCCC2)cc1S(=O)(=O)N1CCCC1 | -36.7% [at 12.7 µM] (inactive) | – |
| CCCCn1c(=S)[nH]c2ncccc2c1=O | 17.8% [at 2.33 µM] (inactive) | – |
| CCCNC(=O)c1c(N)n(-c2ccc(S(N)(=O)=O)cc2)c2nc3ccccc3nc12 | – | 50.1 µM (active) |
| O=C(CNCc1cccs1)Nc1cc(S(=O)(=O)N2CCCC2)ccc1Cl | -123% (inactive) | – |
| CCOc1ccc(S(=O)(=O)N2CCCC(C(=O)N3CCC(C(N)=O)CC3)C2)cc1Cl (stereo unspecified) | 10.8% [at 102 µM] (inactive) | – |
| COc1ccc(C(CC(=O)Nc2ccc(C)cc2)NC(=O)C(F)(F)F)cc1 (stereo unspecified) | – | 79.4 µM (active) |
| S=c1ccc2ccccc2[nH]1 | – | 4.47 µM (active) |
| COc1ccc(NC(=O)CSc2nnc(C3CC3)n2C)cc1S(=O)(=O)N1CCCCC1 | -4.19% (inactive) | – |
| O=C(c1ccc(Cl)c(S(=O)(=O)N2CCCCC2)c1)N1CCCCCC1 | 28.7% [at 102 µM] (inactive) | – |

| SMILES | activity, negative = inhibition | Potency |
| --- | --- | --- |
| COc1ccc(C(C#N)(CC(=O)O)c2cnccn2)cc1OC (stereo unspecified) | 3.29% [at 2.33 µM] (inactive) | – |
| CCOC(=O)c1cccc(NC(=O)c2cc(CN3CCCC3)on2)c1 | 2.39% (inactive) | – |
| FC(F)(F)c1ccc2c3n(nc2c1)CCN=C3c1ccc(Cl)cc1 | 23% [at 2.33 µM] (inactive) | – |
| Cc1cc(=O)[nH]c(SCC(=O)N2c3ccccc3CC2C)n1 (stereo unspecified) | -1.7% [at 12.7 µM] (inactive) | – |
| CCOc1ccc(-c2nonc2NC(=O)c2oc3ccc(CC)cc3c2C)cc1 | 71.8% (inactive) | – |
| COC(=O)CCc1sc(Nc2ccc(Br)cc2)nc1-c1ccc(OC)cc1 | – | 35.5 µM (active) |
| CCC(=O)N1c2ccc(S(=O)(=O)NCc3ccco3)cc2CC1C (stereo unspecified) | -12.6% (inactive) | – |
| Cc1ccc2nc(NC(=O)C3CSC4(C)CCC(=O)N34)sc2c1 (stereo unspecified) | – | 39.8 µM (active) |
| O=C(/C=C/c1ccccc1[N+](=O)[O-])OCC(=O)N1CCCC1 | 11.7% [at 12.7 µM] (inactive) | – |
| Cc1cccc(C)c1NC(=O)CNC(=O)c1ccc2c(c1)OCCO2 | -11.7% (inactive) | – |
| N#C/C=C\Oc1ccc(Cl)cc1N | – | 44.7 µM (active) |
| Cc1cccc(N2CCN(C(=O)c3ccc(Nc4nc5ccccc5n5nnnc45)cc3)CC2)c1C | 8.07% (inactive) | – |
| O=C(Nc1ccccc1)N1CCN(Cc2ccccc2)CC1 | – | 2 µM (active) |
| COC(=O)C(C)C1Sc2ccccc2NC1=O (stereo unspecified) | 14.7% [at 12.7 µM] (inactive) | – |
| COc1ccc(CC2c3cc(OC)c(OC)cc3CC[N+]2(C)CCC(=O)OCCCCCOC(=O)CC[N+]2(C)CCc3cc(OC)c(OC)cc3C2Cc2ccc(OC)c(OC)c2)cc1OC (stereo unspecified) | 7.6% [at 12.7 µM] (inactive) | – |
| COCCNC(=S)Nc1cc(S(=O)(=O)N2CCOCC2)ccc1N1CCCCC1 | – | 2 µM (active) |
| N#Cc1ccsc1NC(=O)CN1CCCCC1 | -24.5% [at 102 µM] (inactive) | – |
| CCOCCCNc1nc(-c2ccccc2)nc2ccccc12 | 14.1% [at 102 µM] (inactive) | – |
| CCc1ccc(NC(=O)CN2CCSc3ccc(S(=O)(=O)N4CCCC4)cc32)cc1 | -29.8% (inactive) | – |
| Cc1cccc(N(C(=O)Cc2cccs2)C(C(=O)NCc2ccco2)c2ccncc2)c1 (stereo unspecified) | 5.39% [at 102 µM] (inactive) | – |
| NC(=O)N1CCc2ccccc21 | 21.5% [at 102 µM] (inactive) | – |
| COCCn1c(C)cc(C(=O)COC(=O)CNC(=O)c2ccco2)c1C | 26.7% (inactive) | – |
| O=C(c1ccc(F)c(S(=O)(=O)N2CCOCC2)c1)N(CCc1ccccc1)Cc1ccccc1 | -4.88% [at 102 µM] (inactive) | – |
| Cc1ccc(C)c(CNC(=O)c2cc3ccccn3n2)c1 | – | inactive |

| SMILES | activity, negative = inhibition | Potency |
| --- | --- | --- |
| O=C(CSc1nnc(COc2ccc(Cl)cc2)n1Cc1ccco1)N1CCNC1=O | -16.3% [at 0.501 µM] (inactive) | – |
| COc1ccc(-n2c(-c3ccc(OC)c(OC)c3)n[nH]c2=S)cc1 | – | 5.62 µM (active) |
| Cc1nc2cc(NCc3cccs3)ccc2n1C | – | 7.94 µM (active) |
| O=C1Cc2cc(S(=O)(=O)Nc3ccc(OC(F)(F)F)cc3)cc3c2N1CCC3 | -4.45% (inactive) | – |
| O=c1ccc(S(=O)(=O)N2CCCC2)cn1Cc1nc(-c2ccccc2)no1 | -6.5% [at 2.33 µM] (inactive) | – |
| CCN(CC)c1ccc2c(Nc3ccccc3)c(C=O)c(=O)oc2c1 | 8.21% [at 102 µM] (inactive) | – |
| COc1ccc(CC(=O)N/N=C(\C)c2ccccn2)cc1 | -5.58% (inactive) | – |
| O=S(=O)(c1ccccc1)N1CN(Cc2ccc(F)cc2)c2nc3ccccc3nc21 | -47.7% [at 102 µM] (inactive) | – |
| CCNC(=S)NNC(=O)c1ccc2ncccc2c1 | -36.9% [at 102 µM] (inactive) | – |
| COc1ccc(-c2noc(CSc3nc(C)cc(=O)[nH]3)n2)cc1OC | 5.63% (inactive) | – |
| CC(C)(C)c1ccc(CN2C(=O)c3ccccc3S2(=O)=O)cc1 | 87% [at 102 µM] (inactive) | – |
| Cc1ccc(-n2nnnc2CNC(=O)c2ccccc2C)cc1C | 2.96% (inactive) | – |
| Cc1ccc(CS(=O)(=O)c2ncc(Cl)c(C(=O)Nc3nnc(C)s3)n2)cc1 | – | 14.1 µM (active) |
| CCn1c(SCC(=O)Nc2sc(C)c(C)c2C#N)nnc1C1CC1 | 9.74% (inactive) | – |
| O=C(CSc1cccc[n+]1[O-])c1ccc(Cl)cc1 | – | 4.47 µM (active) |
| COc1ccc(Cc2nnc(NC(=O)Cc3cccs3)s2)cc1 | – | 39.8 µM (active) |
| CCCc1nnc(NC(=O)c2cccs2)s1 | -0.387% [at 12.7 µM] (inactive) | – |
| O=C(c1ccccc1F)N1CCC(c2nc3c(nnn3Cc3cccc(F)c3)c(=O)[nH]2)CC1 | – | 1 µM (active) |
| CCCCNC(=O)N(O)C1N(/N=C/c2ccccc2O)C(=S)SC1(C)C (stereo unspecified) | 17.2% [at 102 µM] (inactive) | – |
| CCn1cc(C(=O)N2CC=C(c3ccccc3)CC2)c(=O)c2ccc(C)nc21 | – | 79.4 µM (active) |
| CCCOc1ccc(NC(=O)CC2C(=O)N(C)C(=S)N2Cc2ccc3c(c2)OCO3)cc1 (stereo unspecified) | – | inactive |
| c1ccc(-c2oc3ncnc(N4CCOCC4)c3c2-c2ccccc2)cc1 | -7.86% [at 12.7 µM] (inactive) | – |
| COCCOC(=O)C1=C(C)NC(=O)NC1c1ccc(Cl)cc1 (stereo unspecified) | 20.2% (inactive) | – |
| Cc1ccc2nc(N3CCN(c4cccc(Cl)c4)CC3)c3nnnn3c2c1 | 27.6% (inactive) | – |
